What all share (assay): SELEX-seq (CSI, HT-SELEX, round 3); SELEX-seq: 1x PBS (10 mM phosphate, 137 mM NaCl, 2.7 mM KCl) pH 7.6, 2.5 mM DTT, 50 ng/ul poly dI-dC, 0.1% BSA, 50 nM biotinylated bZIP (1:3 with partner for heterodimers), 100 nM library, room temperature, 1 h, 3 rounds; high values mean tight binding
What all share (conditions): protein: recombinant;recombinant; copies: 1;1; dsDNA, one strand shown

Experiment [1] concerns the target FOS;MAFB (Homo sapiens;Homo sapiens, UniProt P01100;Q9Y5Q3 128-201;212-305, |).
Experiment [2] concerns the target FOS;BATF2 (Homo sapiens;Homo sapiens, UniProt P01100;Q8N1L9 128-201;8-85, |).
For experiment [3], the target named is FOS;CREB3 (Homo sapiens;Homo sapiens, UniProt P01100;O43889 128-201;141-221, |).
Chain of FOS;CREB3 (P01100 other isoform, or with tags, fused parts or gaps |, chain 1 of 2): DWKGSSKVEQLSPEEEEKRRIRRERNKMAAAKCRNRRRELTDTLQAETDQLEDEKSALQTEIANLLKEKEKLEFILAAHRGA
Chain of FOS;CREB3 (O43889 other isoform, or with tags, fused parts or gaps |, chain 2 of 2): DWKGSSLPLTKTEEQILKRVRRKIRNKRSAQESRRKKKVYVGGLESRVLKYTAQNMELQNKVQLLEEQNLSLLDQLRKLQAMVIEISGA
Experiment [4] has as its target T1, ATF5;CEBPE (Homo sapiens;Homo sapiens, UniProt Q9Y2D1;Q15744 199-275;195-267, |).
T1 sequence 1: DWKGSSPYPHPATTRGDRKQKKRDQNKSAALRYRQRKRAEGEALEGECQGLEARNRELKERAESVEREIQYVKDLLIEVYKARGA
T1 sequence 2: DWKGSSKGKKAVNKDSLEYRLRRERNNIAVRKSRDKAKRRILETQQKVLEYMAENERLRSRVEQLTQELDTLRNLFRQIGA

Experiment [5] addresses T2, ATF5;JUNB (Homo sapiens;Homo sapiens, UniProt Q9Y2D1;P17275 199-275;259-332, |).
T2 sequence 1: T1 sequence 1
T2 sequence 2: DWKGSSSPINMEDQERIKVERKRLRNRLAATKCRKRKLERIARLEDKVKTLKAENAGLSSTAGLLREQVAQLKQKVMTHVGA

The target in experiment [6] is T3, ATF5;BATF (Homo sapiens;Homo sapiens, UniProt Q9Y2D1;Q16520 199-275;17-90, |).
T3 sequence 1: T1 sequence 1
T3 sequence 2: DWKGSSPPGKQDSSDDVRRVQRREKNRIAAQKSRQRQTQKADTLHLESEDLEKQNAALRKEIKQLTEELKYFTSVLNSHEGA

The target of experiment [7] is ATF5;FOS (Homo sapiens;Homo sapiens, UniProt Q9Y2D1;P01100 199-275;128-201, |).
Chain of ATF5;FOS (P01100 other isoform, or with tags, fused parts or gaps |): as the sequence (P01100 other isoform, or with tags, fused parts or gaps |, chain 1 of 2) above
For experiment [8], the target named is T4, ATF5;CREB3L1 (Homo sapiens;Homo sapiens, UniProt Q9Y2D1;Q96BA8 199-275;281-358, |).
T4 sequence 1: T1 sequence 1
T4 sequence 2: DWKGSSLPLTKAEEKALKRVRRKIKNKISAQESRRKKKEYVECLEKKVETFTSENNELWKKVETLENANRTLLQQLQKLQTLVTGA

Experiment [9] addresses T5, ATF5;BATF2 (Homo sapiens;Homo sapiens, UniProt Q9Y2D1;Q8N1L9 199-275;8-85, |).
T5 sequence 1: T1 sequence 1
T5 sequence 2: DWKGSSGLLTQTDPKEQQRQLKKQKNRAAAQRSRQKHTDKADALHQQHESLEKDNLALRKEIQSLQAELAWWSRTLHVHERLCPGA

For experiment [10], the target named is T6, ATF5;CREB3L3 (Homo sapiens;Homo sapiens, UniProt Q9Y2D1;Q68CJ9 199-275;234-311, |).
T6 sequence 1: T1 sequence 1
T6 sequence 2: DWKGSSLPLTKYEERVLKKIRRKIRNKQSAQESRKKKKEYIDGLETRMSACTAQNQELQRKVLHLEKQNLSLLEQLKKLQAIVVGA

Experiment [11] has as its target NFE2;MAFG (Homo sapiens;Homo sapiens, UniProt Q16621;O15525 221-337;25-124, |).
In experiment [12] the target is T7, NFIL3;NFIL3 (Homo sapiens;Homo sapiens, UniProt Q16649;Q16649 64-134;64-134, |).
T7 sequence 1: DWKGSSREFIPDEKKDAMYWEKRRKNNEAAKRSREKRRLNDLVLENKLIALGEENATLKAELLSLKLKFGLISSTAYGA
T7 sequence 2: T7 sequence 1

The target in experiment [13] is MAFB;FOSL1 (Homo sapiens;Homo sapiens, UniProt Q9Y5Q3;P15407 212-305;96-169, |).
Chain of MAFB;FOSL1 (Q9Y5Q3 other isoform, or with tags, fused parts or gaps |, chain 1 of 2): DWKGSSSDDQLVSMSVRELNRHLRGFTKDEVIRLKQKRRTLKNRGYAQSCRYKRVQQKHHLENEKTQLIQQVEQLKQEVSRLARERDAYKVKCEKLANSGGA
Chain of MAFB;FOSL1 (P15407 other isoform, or with tags, fused parts or gaps |, chain 2 of 2): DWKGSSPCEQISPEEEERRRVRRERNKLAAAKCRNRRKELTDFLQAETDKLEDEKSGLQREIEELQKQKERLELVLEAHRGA
Experiment [14] deals with MAFB;ATF5 (Homo sapiens;Homo sapiens, UniProt Q9Y5Q3;Q9Y2D1 212-305;199-275, |).
The target in experiment [15] is FOS;NFE2L1 (Homo sapiens;Homo sapiens, UniProt P01100;Q14494 128-201;609-725, |).
Chain of FOS;NFE2L1 (P01100 other isoform, or with tags, fused parts or gaps |, chain 1 of 2): as the sequence (P01100 other isoform, or with tags, fused parts or gaps |, chain 1 of 2) above
Chain of FOS;NFE2L1 (Q14494 other isoform, or with tags, fused parts or gaps |, chain 2 of 2): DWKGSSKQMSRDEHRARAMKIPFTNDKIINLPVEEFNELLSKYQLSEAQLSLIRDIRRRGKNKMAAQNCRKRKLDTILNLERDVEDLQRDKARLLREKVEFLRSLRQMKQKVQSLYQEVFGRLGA
The target of experiment [16] is FOS;CREB3L3 (Homo sapiens;Homo sapiens, UniProt P01100;Q68CJ9 128-201;234-311, |).
Chain of FOS;CREB3L3 (P01100 other isoform, or with tags, fused parts or gaps |, chain 1 of 2, one chain of several): as the sequence (P01100 other isoform, or with tags, fused parts or gaps |, chain 1 of 2) above
Experiment [17] has as its target T8, NFE2;NFE2 (Homo sapiens;Homo sapiens, UniProt Q16621;Q16621 221-337;221-337, |).
T8 sequence 1: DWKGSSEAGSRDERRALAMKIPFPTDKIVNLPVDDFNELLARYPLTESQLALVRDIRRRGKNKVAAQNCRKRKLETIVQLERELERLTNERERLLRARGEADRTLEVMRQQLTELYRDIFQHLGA
T8 sequence 2: T8 sequence 1

Experiment [18] has as its target NFE2L1;MAFG (Homo sapiens;Homo sapiens, UniProt Q14494;O15525 609-725;25-124, |).
Experiment [19] deals with T9, HLF;HLF (Homo sapiens;Homo sapiens, UniProt Q16534;Q16534 216-293;216-293, |).
T9 sequence 1: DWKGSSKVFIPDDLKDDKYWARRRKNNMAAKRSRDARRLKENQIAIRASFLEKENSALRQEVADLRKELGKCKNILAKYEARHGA
T9 sequence 2: T9 sequence 1

Experiment [20] has as its target MAFG;MAFG (Homo sapiens;Homo sapiens, UniProt O15525;O15525 25-124;25-124, |).

Chain of FOS;BATF2 (P01100 other isoform, or with tags, fused parts or gaps |): as the sequence (P01100 other isoform, or with tags, fused parts or gaps |, chain 1 of 2) above
Chain of FOS;MAFB (P01100 other isoform, or with tags, fused parts or gaps |, chain 1 of 2): as the sequence (P01100 other isoform, or with tags, fused parts or gaps |, chain 1 of 2) above
Chain of FOS;MAFB (Q9Y5Q3 other isoform, or with tags, fused parts or gaps |, chain 2 of 2): as the sequence (Q9Y5Q3 other isoform, or with tags, fused parts or gaps |, chain 1 of 2) above

With CCTGACGTCA, the binding signal was 0.0128 relative CSI intensity (max = 1) in [1]; 0.00375 relative CSI intensity (max = 1) in experiment [2]; 0.0122 relative CSI intensity (max = 1) in experiment [3]; 0.073 relative CSI intensity (max = 1) in experiment [4]; 0.0543 relative CSI intensity (max = 1) in experiment [5]; 0.0188 relative CSI intensity (max = 1) in [6]. For the same sequence, the binding signal in experiment [7] is 0.0125 relative CSI intensity (max = 1); in [8], 0.00567 relative CSI intensity (max = 1); in experiment [9], 0.0163 relative CSI intensity (max = 1); in experiment [10], 0.00229 relative CSI intensity (max = 1); in experiment [11] it was 0.00227 relative CSI intensity (max = 1); in experiment [12], 0.00977 relative CSI intensity (max = 1). For the same sequence, the figures for the binding signal in experiment [13] and in [14] were 0.0285 relative CSI intensity (max = 1) and 0.0743 relative CSI intensity (max = 1), respectively.
For the sequence ATGACGTCAT, the binding signal in [15] is 0.472 relative CSI intensity (max = 1); in experiment [1], 0.278 relative CSI intensity (max = 1); in experiment [2], 1 relative CSI intensity (max = 1); in [3], 1 relative CSI intensity (max = 1); in [16], 0.751 relative CSI intensity (max = 1); in [4], 0.364 relative CSI intensity (max = 1). Besides, the binding signal is 1 relative CSI intensity (max = 1) in experiment [5]; 0.864 relative CSI intensity (max = 1) in experiment [6]; 1 relative CSI intensity (max = 1) in experiment [7]; 1 relative CSI intensity (max = 1) in experiment [8]; 0.86 relative CSI intensity (max = 1) in experiment [9]; 1 relative CSI intensity (max = 1) in experiment [10]. Moreover, the binding signal in [17] was 0.112 relative CSI intensity (max = 1); in experiment [11], 0.0346 relative CSI intensity (max = 1); in [18] it was 0.0138 relative CSI intensity (max = 1); in [19], 0.205 relative CSI intensity (max = 1); in experiment [12], 0.344 relative CSI intensity (max = 1); in experiment [20], 0.0131 relative CSI intensity (max = 1). Also, the values for the binding signal in [13] and in experiment [14] were 0.196 relative CSI intensity (max = 1) and 0.148 relative CSI intensity (max = 1), respectively.
For the sequence ATGACGTAAT, the binding signal in [15] was 0.12 relative CSI intensity (max = 1); in [1], 0.0637 relative CSI intensity (max = 1); in [2], 0.0531 relative CSI intensity (max = 1); in experiment [16] it was 0.0238 relative CSI intensity (max = 1); in experiment [4], 0.189 relative CSI intensity (max = 1); in experiment [5] it was 0.0445 relative CSI intensity (max = 1). Moreover, the binding signal in [6] is 0.0375 relative CSI intensity (max = 1); in [7] it was 0.00734 relative CSI intensity (max = 1); in [8], 0.00877 relative CSI intensity (max = 1); in experiment [9] it was 0.174 relative CSI intensity (max = 1); in [10], 0.00383 relative CSI intensity (max = 1); in experiment [17], 0.00452 relative CSI intensity (max = 1). Further, the binding signal in experiment [11] is 0.00855 relative CSI intensity (max = 1); in [18] it was 0.0021 relative CSI intensity (max = 1); in experiment [19], 0.728 relative CSI intensity (max = 1); in [12] it was 0.7 relative CSI intensity (max = 1); in experiment [20] it was 0.0106 relative CSI intensity (max = 1); in experiment [13], 0.00946 relative CSI intensity (max = 1). In experiment [14], the binding signal was 0.0179 relative CSI intensity (max = 1).
On to ATGACGGAAT, for which the binding signal was 0.00712 relative CSI intensity (max = 1) in experiment [15]; 0.00352 relative CSI intensity (max = 1) in experiment [1]; 0.0131 relative CSI intensity (max = 1) in experiment [3]; 0.00582 relative CSI intensity (max = 1) in [16]; 0.047 relative CSI intensity (max = 1) in experiment [4]; 0.00218 relative CSI intensity (max = 1) in [5]. Moreover, the binding signal in [7] is 0.0159 relative CSI intensity (max = 1); in [18], 0.00175 relative CSI intensity (max = 1); in experiment [12] it was 0.00935 relative CSI intensity (max = 1); in [20], 0.00454 relative CSI intensity (max = 1).
For ATGACGCAAT, the binding signal was 0.49 relative CSI intensity (max = 1) in experiment [15]; 0.0613 relative CSI intensity (max = 1) in experiment [1]; 0.00476 relative CSI intensity (max = 1) in [2]; 0.0275 relative CSI intensity (max = 1) in experiment [3]; 0.00168 relative CSI intensity (max = 1) in experiment [16]; 0.245 relative CSI intensity (max = 1) in [4]. The binding signal is 0.00597 relative CSI intensity (max = 1) in experiment [5]; 0.00602 relative CSI intensity (max = 1) in experiment [6]; 0.024 relative CSI intensity (max = 1) in experiment [7]; 0.0275 relative CSI intensity (max = 1) in experiment [9]; 0.0016 relative CSI intensity (max = 1) in [17]; 0.00814 relative CSI intensity (max = 1) in experiment [11]. Besides, the binding signal in experiment [18] was 0.00759 relative CSI intensity (max = 1); in experiment [19], 0.245 relative CSI intensity (max = 1); in experiment [12], 0.224 relative CSI intensity (max = 1); in [13] it was 0.00163 relative CSI intensity (max = 1); in experiment [14] it was 0.00342 relative CSI intensity (max = 1).
With ATGATGCAAT, the binding signal in experiment [15] was 0.174 relative CSI intensity (max = 1); in [1] it was 0.0246 relative CSI intensity (max = 1); in experiment [3], 0.00378 relative CSI intensity (max = 1); in [16], 0.00314 relative CSI intensity (max = 1); in experiment [4], 0.402 relative CSI intensity (max = 1); in experiment [5], 0.00145 relative CSI intensity (max = 1). In addition, the binding signal in experiment [6] is 0.00475 relative CSI intensity (max = 1); in experiment [8], 0.00221 relative CSI intensity (max = 1); in experiment [9], 0.02 relative CSI intensity (max = 1); in experiment [11] it was 0.0058 relative CSI intensity (max = 1); in experiment [18], 0.00579 relative CSI intensity (max = 1); in experiment [19], 0.0587 relative CSI intensity (max = 1). In addition, the binding signal in experiment [12] is 0.107 relative CSI intensity (max = 1); in experiment [20], 0.00357 relative CSI intensity (max = 1); in experiment [13] it was 0.00125 relative CSI intensity (max = 1); in experiment [14], 0.00407 relative CSI intensity (max = 1).
